Test results from PubChem BioAssay (Tox21).
Results filed as inconclusive are left out. Entries that show only a call come without a potency. Active and inactive are the calls of the source. Calls follow the shape of the dose curve; as a rule, active = well fitted cell-killing curve with a large enough effect in the repeat runs; inconclusive = weak or mixed curves, or effect the other way; inactive = no such curve, though single readings can be large or run the other way.

experiment: qHTS assay to identify small molecule agonists of the farnesoid-X-receptor (FXR) signaling pathway - cell viability counter screen (AID 743218); settings: FXR-bla HEK293T viability, CellTiter-Glo luminescence, 16 h; series mostly up to 62.6 µM; also: nearly all actives have a fitted effect of over 45% in size
Text: U.S. Tox21 Program National Center for Advancing Translational Sciences [NCATS] NIH Chemical Genomics Center [NCGC] U.S. Environmental Protection Agency [EPA] National Institutes of Environmental Health Sciences [NIEHS] National Toxicology Program [NTP] U.S. Food and Drug Administration [FDA] Tox21 Assay Overview: The farnesoid-X-receptor (FXR), a nuclear hormone receptor, is highly expressed in liver, intestine, kidney and adrenal cortex. Natural ligands of FXR are the bile acids (Cholic acid, Chenodeoxy cholic acid etc). FXR is an important regulator of diverse metabolic pathways, including the bile acid homeostasis, lipid and glucose metabolisms. FXR regulates the expression of target genes by binding either as a monomer or as a heterodimer with the retinoid X receptor (RXR). Numerous studies have reported that FXR exerts protective function during cholestasis, diabetes, liver regeneration, and cancer. To identify compounds that activate FXR signaling, GeneBLAzer FXR-UAS-bla HEK 293T cell line (Invitrogen, Carlsbad, CA) containing a beta-lactamase reporter gene under the control of a UAS response element was used to screen the Tox21 10K compound library. The cytotoxicity of the Tox21 compound library against the FXR-bla cell line was tested in parallel by measuring the cell viability using CellTiter-Glo assay in the same wells.
Tox21 Assay Protocol Summary: FXR-bla cells were dispensed at 5000 cells/5uL/well in 1536-well black wall/clear bottom plates using a Multidrop Combi (Thermo Fisher Scientific, Waltham, MA) dispenser. After the assay plates were incubated at 37 C and 5% CO2 for 5 h, 23 nL of compounds dissolved in DMSO, positive controls or DMSO only was transferred to the assay plate by a Pintool station (Kalypsys, San Diego, CA). The assay plates were incubated at 37C for 16 h. After 1 uL of LiveBLAzerTM B/G FRET substrate was added using a Bioraptr Flying Reagent Dispenser (FRD) workstation (Beckman Coulter, Indianapolis, IN), the plates were incubated at room temperature for 2 h, and fluorescence intensity was measured by an Envision plate reader (PerkinElmer, Shelton, CT). For cell viability readout that measures cytotoxicity, 4uL/well of CellTiter-Glo reagent was added into the assay plates using a Bioraptr FRD. After 30 min incubation at room temperature, the luminescence intensity in the plates was measured using a ViewLux plate reader (PerkinElmer).
Potency is read from the fitted curve at half-maximal effect.

Compound | Potency | viability change, negative = cytotoxic
C=C(C)C(=O)OCCO | inactive | –
Cc1cc(N)c2cc(NC(=O)Nc3ccc4nc(C)cc(N)c4c3)ccc2n1 | inactive | –
CCN(CC)c1ccc(C(=C2C=CC(=[N+](CC)CC)C=C2)c2cc(S(=O)(=O)O)ccc2S(=O)(=O)[O-])cc1 | inactive | –
CCCCCC[C@@H](O)C/C=C\CCCCCCCC(=O)OC | inactive | –
CCCCCCCCCCCCCCCCCCOS(=O)(=O)O | 34.7 µM (active) | –
Nc1cccc([N+](=O)[O-])c1 | inactive | –
CC(CSC(=O)c1ccccc1)C(=O)N1C[C@@H](Sc2ccccc2)C[C@H]1C(=O)O (stereo not given in full) | inactive | –
O=C(NCC1CN(c2ccc(N3CCOCC3=O)cc2)C(=O)O1)c1ccc(Cl)s1 (stereo not given) | inactive | –
Nc1c(CC(=O)O)cccc1C(=O)c1ccc(Br)cc1 | inactive | –
c1ccc(CNCCNCc2ccccc2)cc1 | inactive | –
CC(C)=CCC/C(C)=C/CC/C(C)=C/CO | inactive | –
COCCCN1CCC(NC(=O)c2cc(Cl)c(N)c3c2OCC3)CC1 | inactive | –
O=C1[C@H]2CCCC[C@H]2C(=O)N1CCCCN1CCN(c2nsc3ccccc23)CC1 | inactive | –
COc1cc(C(=O)OCCCN2CCCN(CCCOC(=O)c3cc(OC)c(OC)c(OC)c3)CC2)cc(OC)c1OC | inactive | –
OC(CN1CCC(Cc2ccc(F)cc2)CC1)c1ccc(Cl)cc1 (stereo not given) | inactive | –
O=C1C(O)=C(O)C(=O)C(O)=C1O | inactive | –
C[C@@H]1C[C@H]2O[C@@]3(O[C@@H]2C(C)(C)O)[C@H](O)[C@@]2(C)[C@@H]4CC[C@H]5C(C)(C)[C@@H](O[C@@H]6OC[C@@H](O)[C@H](O)[C@H]6O)CC[C@@]56C[C@@]46CC[C@]2(C)[C@@H]13 | inactive | –
C[N+](C)(C)CCOC(=O)CCC(=O)OCC[N+](C)(C)C | inactive | –
CCC(C)O (stereo not given) | inactive | –
CCCCCCCCCCCCN1CCCCCC1=O | inactive | –

Compound | Potency | viability change, negative = cytotoxic
O=C(O)CC(=O)C(=O)O | inactive | –
C/C(=C(\CCOP(=O)(O)O)SC(=O)c1ccccc1)N(C=O)Cc1cnc(C)nc1N | – | 3.54% [at 5.95 µM] (inactive)
C1CCCNCCC1 | inactive | –
Nc1ncn([C@H]2C[C@H](O)[C@@H](CO)O2)c(=O)n1 | inactive | –
Cc1c(N)cccc1[N+](=O)[O-] | inactive | –
CCOc1ccc(N=Nc2ccc(/C=C/c3ccc(N=Nc4ccc(OCC)cc4)cc3S(=O)(=O)O)c(S(=O)(=O)O)c2)cc1 | inactive | –
COC(=O)c1ccc(I)cc1S(=O)(=O)NC(=O)Nc1nc(C)nc(OC)n1 | inactive | –
CCC(=O)O[C@]1(C(=O)CCl)[C@@H](C)C[C@H]2[C@@H]3CCC4=CC(=O)C=C[C@]4(C)[C@@]3(F)[C@@H](O)C[C@@]21C | inactive | –
O=C(O)c1ccc(S(=O)(=O)O)cc1C(=O)O | inactive | –
CCCCCCCN | inactive | –
CCOc1ccc(N)c([N+](=O)[O-])c1 | inactive | –
CCCCCCCCO[C@@H]1O[C@H](CO)[C@@H](O)[C@H](O)[C@H]1O | inactive | –
ClCCOCCOCCCl | inactive | –
CCCCCCCCCCCc1ccccc1 | inactive | –
COCC(C)OC(C)=O (stereo not given) | inactive | –
CCCCC(CC)COC(=O)COc1ccc(Cl)cc1Cl (stereo not given) | inactive | –
O=C1CCC(=O)O1 | inactive | –
COc1ccc2cccc(CCNC(C)=O)c2c1 | inactive | –
CC1=CC[C@H](C(C)C)C=C1 | inactive | –
CCC(C)(C)CC | inactive | –
